The record followed here is PubChem BioAssay.

The term inhibition denotes the drop in the measured response relative to a control, in per cent.

Assay [1] is described as follows: antimalarial activity against Dd2 strain (AID 2302;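 active = growth inhibition above 50% at the single 2 µM test dose, taken to imply half-maximal potency below 2 µM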;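 also: 0% = DMSO untreated growth and 100% = chloroquine plus artemisinin killed control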). To be noted: P. falciparum Dd2 in RBCs, LDH growth readout, 72 h; at 2 µM; active compounds read high.
The nature of assay [2]: human hepatoma cell viability loss – ATP luminescence, cytotoxicity control for P. falciparum antimalarial project, primary screen (AID 2303;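 active = inhibition above 50%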;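 also: 0% = DMSO wells and 100% = digitonin-killed cells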). Particulars: HepG2 viability, 24-48 h, at 10 µM, active compounds read high.
The target of assay [3] is L-lactate dehydrogenase (Plasmodium falciparum (isolate CDC / Honduras)) (UniProt Q27743). Kind of assay: PfLDH activity inhibition – cell lysate, 3D7 strain, counter-screen for P. falciparum growth inhibition project (AID 2304).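 Also: 0% = vehicle and 100% = reference inhibitor.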 Particulars: P. falciparum 3D7 crude extract, LDH APAD/NBT absorbance; at 2 µM; active compounds read high. (Counterscreens check selectivity or assay interference.)
L-lactate dehydrogenase (Plasmodium falciparum (isolate CDC / Honduras)), sequence (Q27743 whole entry, looked up): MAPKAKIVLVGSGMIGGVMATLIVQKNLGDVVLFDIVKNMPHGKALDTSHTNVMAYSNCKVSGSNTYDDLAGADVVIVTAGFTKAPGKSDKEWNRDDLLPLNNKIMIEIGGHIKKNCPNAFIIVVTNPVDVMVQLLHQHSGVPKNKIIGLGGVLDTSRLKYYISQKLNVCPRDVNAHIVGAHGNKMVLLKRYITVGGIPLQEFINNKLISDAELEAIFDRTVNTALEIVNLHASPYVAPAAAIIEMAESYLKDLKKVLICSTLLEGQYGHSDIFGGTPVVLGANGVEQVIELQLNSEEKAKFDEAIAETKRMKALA

Assay [4] can be described thus: inhibition of 3D7 malaria parasite growth – strain 3D7 (AID 2306).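 Also: 0% = DMSO wells and 100% = chloroquine plus artemisinin control wells.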 Particulars: P. falciparum 3D7 erythrocytic growth, LDH absorbance, 72 h; at 2 µM; active compounds read high.
Assay [5] deals with Calcium-dependent protein kinase 1 (Plasmodium falciparum (isolate 3D7)) (UniProt P62344). Description: PfCDPK1 kinase inhibitors, biochemical, TCAMS library (AID 1159585; cut-off not given, nearly all actives have IC50 up to about 0.98 µM;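 also: inhibitors leave more ATP so luminescence rises with inhibition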). Particulars: recombinant PfCDPK1, Kinase-Glo ATP depletion luminescence. (In general: Kinase-Glo measures the ATP left after a reaction by luminescence.)
Calcium-dependent protein kinase 1 (Plasmodium falciparum (isolate 3D7)), sequence (P62344 whole entry, looked up): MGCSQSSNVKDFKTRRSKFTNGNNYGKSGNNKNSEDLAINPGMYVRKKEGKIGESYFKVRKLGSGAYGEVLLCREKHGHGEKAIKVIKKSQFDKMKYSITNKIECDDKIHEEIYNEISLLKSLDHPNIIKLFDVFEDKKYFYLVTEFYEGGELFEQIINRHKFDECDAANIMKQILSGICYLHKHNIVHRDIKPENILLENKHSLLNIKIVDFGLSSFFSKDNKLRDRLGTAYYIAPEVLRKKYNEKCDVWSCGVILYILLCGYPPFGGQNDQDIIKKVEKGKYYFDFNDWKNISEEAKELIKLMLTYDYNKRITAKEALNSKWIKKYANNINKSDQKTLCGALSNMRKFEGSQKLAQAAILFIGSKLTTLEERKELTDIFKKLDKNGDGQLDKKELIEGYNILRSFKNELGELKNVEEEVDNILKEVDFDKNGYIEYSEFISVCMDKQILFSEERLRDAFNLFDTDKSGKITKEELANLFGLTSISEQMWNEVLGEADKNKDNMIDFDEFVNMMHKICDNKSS
For assay [6], the target named is Plasmodium falciparum protein kinase 6 (PK6, PF3D7_1337100) (UniProt Q8IDW1). Description: PfPK6 kinase inhibitors, biochemical, TCAMS library (AID 1159586). Particulars: recombinant PfPK6, Kinase-Glo ATP depletion luminescence.
Plasmodium falciparum protein kinase 6 (PK6, PF3D7_1337100), sequence (Q8IDW1 1-305): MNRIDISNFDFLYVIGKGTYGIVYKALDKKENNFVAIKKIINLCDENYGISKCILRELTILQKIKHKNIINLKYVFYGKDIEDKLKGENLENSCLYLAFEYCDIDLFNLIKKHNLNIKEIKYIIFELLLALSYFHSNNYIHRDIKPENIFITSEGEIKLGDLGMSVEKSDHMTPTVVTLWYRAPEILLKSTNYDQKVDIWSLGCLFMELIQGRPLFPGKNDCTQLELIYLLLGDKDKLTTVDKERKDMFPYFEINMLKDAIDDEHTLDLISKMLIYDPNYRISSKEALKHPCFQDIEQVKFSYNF
In assay [7] the target is Protein kinase 7 (PK7), Plasmodium falciparum 3D7 (PF3D7_0213400) (UniProt Q7YTF7). Kind of assay: inhibition of Plasmodium PK7 catalytic activity – biochemical, TCAMS antimalarial set, Kinase-Glo luminescence (AID 1159587). To be noted: recombinant PfPK7, Kinase-Glo ATP depletion luminescence.
Protein kinase 7 (PK7), Plasmodium falciparum 3D7 (PF3D7_0213400), sequence (Q7YTF7 1-343): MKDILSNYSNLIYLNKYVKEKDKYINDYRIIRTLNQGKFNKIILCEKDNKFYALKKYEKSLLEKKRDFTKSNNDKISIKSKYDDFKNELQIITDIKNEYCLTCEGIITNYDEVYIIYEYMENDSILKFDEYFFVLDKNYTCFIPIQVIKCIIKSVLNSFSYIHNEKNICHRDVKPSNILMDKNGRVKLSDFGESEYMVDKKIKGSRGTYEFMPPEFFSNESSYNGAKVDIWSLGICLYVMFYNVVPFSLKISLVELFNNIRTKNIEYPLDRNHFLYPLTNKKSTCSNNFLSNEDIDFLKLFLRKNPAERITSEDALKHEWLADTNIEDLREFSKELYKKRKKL
Assay [8] has as its target Calcium-dependent protein kinase 4 (Plasmodium falciparum (isolate 3D7)) (UniProt Q8IBS5). Kind of assay: PfCDPK4 kinase inhibitors, biochemical, TCAMS library (AID 1159588; cut-off not given, nearly all actives have IC50 up to about 0.91 µM). To be noted: recombinant PfCDPK4, Kinase-Glo ATP depletion luminescence.

Values without a mark were called inactive. For part of these data: Potency and affinity values are given separately. Active and inactive are the calls of the source. Unless noted, no rule for the calls is given here.

Calcium-dependent protein kinase 4 (Plasmodium falciparum (isolate 3D7)), sequence (Q8IBS5 whole entry, looked up): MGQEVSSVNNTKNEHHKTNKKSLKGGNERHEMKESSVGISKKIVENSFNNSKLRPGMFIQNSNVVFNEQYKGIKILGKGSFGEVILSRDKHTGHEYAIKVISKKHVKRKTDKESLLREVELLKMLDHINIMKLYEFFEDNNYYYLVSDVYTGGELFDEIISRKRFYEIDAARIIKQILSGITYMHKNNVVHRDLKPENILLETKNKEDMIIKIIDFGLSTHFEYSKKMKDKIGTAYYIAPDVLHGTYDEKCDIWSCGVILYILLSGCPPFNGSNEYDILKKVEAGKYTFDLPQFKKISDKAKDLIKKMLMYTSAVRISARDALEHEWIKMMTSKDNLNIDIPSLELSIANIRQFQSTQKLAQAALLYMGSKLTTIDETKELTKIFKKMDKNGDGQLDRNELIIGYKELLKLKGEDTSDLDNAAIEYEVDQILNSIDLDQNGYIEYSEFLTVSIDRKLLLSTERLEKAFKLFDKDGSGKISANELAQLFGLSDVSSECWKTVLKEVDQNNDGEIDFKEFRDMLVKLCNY

With `Cc1ccnc2nc(C(=O)Nc3cc(C(F)(F)F)ccc3N3CCCCC3)nn12`, the growth inhibition in assay [1] is 94% (active); in assay [4], 96% (active). Further, the inhibition in assay [2] was 7%; in assay [3], -5%. In addition, the result in assay [5], in assay [6], in assay [7] and in assay [8] was inactive.

Consider `COc1ccc(CN=C(N)Nc2nc(-c3ccc(OCCCn4ccnc4)cc3)cs2)cc1`, for which the growth inhibition was 67% (active) in assay [1] and 100% (active) in assay [4]. Further, the results for the inhibition in assay [2] and in assay [3] were 15% and -5%, respectively. The outcome in assay [5], in assay [6], in assay [7] and in assay [8] was inactive.

On to `Fc1ccccc1-c1cc(Nc2ccncc2)nc(-c2cccnc2)n1`, for which the values for the growth inhibition in assay [1] and in assay [4] were 89% (active) and 103% (active), respectively. Besides, the inhibition in assay [2] is 91% (active); in assay [3] it was 3%. Further, the result in assay [5], in assay [6], in assay [7] and in assay [8] was inactive.

Take `CCc1nc2nc(C)cc(Nc3ccc(F)c(Cl)c3)n2n1`: the growth inhibition was 77% (active) in assay [1] and 90% (active) in assay [4]. The inhibition in assay [2] was 2%; in assay [3], -3%. In addition, the outcome in assay [5], in assay [6], in assay [7] and in assay [8] was inactive.

Regarding `O=C(Nc1ccc(Cl)cc1)c1ccc(CN2CCCN(Cc3ccsc3)CC2)cc1`, the growth inhibition was 1% in assay [1] and 88% (active) in assay [4]. The inhibition in assay [2] is 48%; in assay [3], 4%. For the same compound, the result in assay [5], in assay [6], in assay [7] and in assay [8] was inactive.

Turning to `COc1ccc(-n2nc(C(=O)NCc3ccccc3OC)c3ccccc3c2=O)cc1`, the results for the growth inhibition in assay [1] and in assay [4] were 94% (active) and 102% (active), respectively. Further, the inhibition in assay [2] was 2%; in assay [3], 0%. The result in assay [5], in assay [6], in assay [7] and in assay [8] was inactive.

Take `O=C(Nc1cc(Cl)ccc1Cl)N[C@H]1CCN(CCCCCNC(=O)[C@@H]2C[C@H]2c2ccc(Cl)c(Cl)c2)C1`: the growth inhibition in assay [1] is 1%; in assay [4], 97% (active). Besides, the values for the inhibition in assay [2] and in assay [3] were 49% and 0%, respectively. For the same compound, the result in assay [5], in assay [6], in assay [7] and in assay [8] was inactive.

Turning to `Clc1ccc(-n2cnc3c(Nc4ccc(Oc5ccccc5)cc4)ncnc32)cc1Cl`, the growth inhibition in assay [1] is 65% (active); in assay [4], 99% (active). For the same compound, the results for the inhibition in assay [2] and in assay [3] were 4% and 0%, respectively. The outcome in assay [5], in assay [6], in assay [7] and in assay [8] was inactive.

Regarding `O=C(Nc1nc(-c2ccccn2)cs1)c1ccccc1COc1ccccc1`, the growth inhibition in assay [1] is 42%; in assay [4], 83% (active). Also, the inhibition in assay [2] was 34%; in assay [3], -2%. Besides, the outcome in assay [5], in assay [6], in assay [7] and in assay [8] was inactive.

For `Cc1nc2ccc(NC(=O)c3cc(S(=O)(=O)N(C)C)ccc3Cl)cc2s1`, the growth inhibition was 77% (active) in assay [1] and 91% (active) in assay [4]. The results for the inhibition in assay [2] and in assay [3] were 20% and -2%, respectively. Further, the result in assay [5], in assay [6], in assay [7] and in assay [8] was inactive.

On to `Fc1ccc(-c2cncc(Nc3ccncc3)n2)cc1`, for which the growth inhibition in assay [1] was 11%; in assay [4] it was 88% (active). In addition, the inhibition was 8% in assay [2] and -1% in assay [3]. Besides, the outcome in assay [5], in assay [6], in assay [7] and in assay [8] was inactive.

Take `N#Cc1ccc(-c2ccc(C(=O)NCCCCN3CCC(c4ccc5c(c4OCC(N)=O)CCCC5)CC3)nc2)cc1`: the growth inhibition was 97% (active) in assay [1] and 100% (active) in assay [4]. For the same compound, the inhibition in assay [2] is 21%; in assay [3], -4%. For the same compound, the result in assay [5], in assay [6], in assay [7] and in assay [8] was inactive.

In the case of `CCN1CCN(c2cc(C)c3cc(NC(=O)c4cccc(OC)c4)ccc3n2)CC1`, the growth inhibition in assay [1] is 15%; in assay [4], 99% (active). Also, the inhibition in assay [2] is 5%; in assay [3], 3%. Moreover, the outcome in assay [5], in assay [6], in assay [7] and in assay [8] was inactive.

Regarding `CS(=O)(=O)c1ccc(-c2cncc(Cl)n2)cc1`, the results for the growth inhibition in assay [1] and in assay [4] were 95% (active) and 100% (active), respectively. Besides, the results for the inhibition in assay [2] and in assay [3] were 8% and 7%, respectively. Further, the outcome in assay [5], in assay [6], in assay [7] and in assay [8] was inactive.

As for `COc1ccc2nc(SC(C)C(=O)c3c[nH]c4ccccc34)[nH]c2c1` (stereo not drawn), the values for the growth inhibition in assay [1] and in assay [4] were 98% (active) and 100% (active), respectively. Further, the inhibition in assay [2] is -3%; in assay [3], 0%. Also, the result in assay [5], in assay [6], in assay [7] and in assay [8] was inactive.

For `CC(=O)Nc1ccc(CN(Cc2ccc(F)cc2)Cc2cccc(Oc3ccccc3)c2)cc1`, the values for the growth inhibition in assay [1] and in assay [4] were 82% (active) and 88% (active), respectively. The inhibition is -8% in assay [2] and 6% in assay [3]. The outcome in assay [5], in assay [6], in assay [7] and in assay [8] was inactive.

For `COc1ccccc1C1CC(c2ccccc2)=NN1C(=O)c1ccccc1` (stereo not drawn), the growth inhibition is 93% (active) in assay [1] and 100% (active) in assay [4]. The inhibition in assay [2] is 13%; in assay [3], -3%. The result in assay [5], in assay [6], in assay [7] and in assay [8] was inactive.

As for `COc1ccc(C(=O)CCC(=O)N(Cc2ccc(-c3ccc(CNCCc4ccc(S(C)(=O)=O)cc4)cn3)cc2)C2CCN(Cc3ccccc3)CC2)cc1F`, the growth inhibition in assay [1] was 72% (active); in assay [4], 99% (active). Besides, the inhibition in assay [2] was 20%; in assay [3], 2%. In addition, the outcome in assay [5], in assay [6], in assay [7] and in assay [8] was inactive.

On to `COc1ccc(-c2ccc(NC(=O)c3cccc(C#N)c3)cc2)cc1CN1CCCN(C)CC1`, for which the results for the growth inhibition in assay [1] and in assay [4] were 70% (active) and 102% (active), respectively. The inhibition in assay [2] was 26%; in assay [3], 6%. Besides, the result in assay [5], in assay [6], in assay [7] and in assay [8] was inactive.

As for `c1cncc(CN2CCCN(c3ccc4c(c3)CCN(Cc3ccc(-c5ncc[nH]5)cc3)CC4)CC2)c1`, the growth inhibition is 33% in assay [1] and 99% (active) in assay [4]. Besides, the figures for the inhibition in assay [2] and in assay [3] were 7% and 2%, respectively. For the same compound, the result in assay [5], in assay [6], in assay [7] and in assay [8] was inactive.

`CC1CN(Cc2ccc(-c3cccc(-c4nc5ccc(F)cc5[nH]4)c3)cc2)CC(C)O1` (stereo not drawn): the growth inhibition in assay [1] is 20%; in assay [4] it was 93% (active). For the same compound, the inhibition was 28% in assay [2] and -3% in assay [3]. In addition, the result in assay [5], in assay [6], in assay [7] and in assay [8] was inactive.
